Reference: PubChem BioAssay (NCATS)
Some of the results follow. Inconclusive results are not listed. Calls of active or inactive are those of the source. The call rests on the fitted dose curve.
On the % scale 0 is the no-effect control and ±100 the full control effect; potency means the concentration at half of the fitted maximal effect.

What follows are compounds tested against Papain (Carica papaya) (UniProt P00784) (assay: Selectivity profile for inhibitors of NSP2Pro chikungunya virus (CHIKV): Papain Counterscreen (AID 1964104)). Conditions: purified papain protease activity, enzymatic inhibition; series mostly up to 51 µM; activity change, negative = inhibition: at the top concentration.
Papain (Carica papaya), sequence (P00784 whole entry, looked up): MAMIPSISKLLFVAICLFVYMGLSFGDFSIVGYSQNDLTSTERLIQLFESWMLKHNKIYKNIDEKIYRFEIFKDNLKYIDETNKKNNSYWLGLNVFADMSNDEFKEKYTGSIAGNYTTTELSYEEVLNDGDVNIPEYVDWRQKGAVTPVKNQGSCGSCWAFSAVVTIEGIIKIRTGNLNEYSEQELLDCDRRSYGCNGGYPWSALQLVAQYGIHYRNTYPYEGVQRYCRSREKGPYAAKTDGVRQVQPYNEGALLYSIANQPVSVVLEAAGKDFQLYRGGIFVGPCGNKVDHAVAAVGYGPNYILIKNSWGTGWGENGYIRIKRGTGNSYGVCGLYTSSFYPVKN
Text: PI: Natalia J. Martinez Ph.D.
National Center for Advancing Translational Sciences (NCATS),
National Institute of Health (NIH), Rockville, Maryland
Chikungunya virus (CHIKV) is a mosquito-borne RNA virus that has emerged as one of the most important global arboviral threats in the last decade. Although the first CHIKV vaccine has recently been FDA approved for use in healthy adults at increased risk, to date, there are no available antiviral drugs for CHIKV infection. CHIKV nsP2 protease plays a crucial role in the processing of the viral polypeptide precursor to release enzymes required for viral replication, thus making it a promising drug target for antiviral discovery. Here, we established a high-throughput pipeline to identify small molecule inhibitors of nsP2 proteolytic activity. The pipeline is composed of a suite of 1,536-well in vitro assays to support quantitative high-throughput (qHTS) screening campaigns. Specifically, we developed a fluorescence resonance energy transfer (FRET)-based assay using a fluorogenic peptide substrate encompassing an endogenous cleavage site and purified recombinant protease domain (nsP2pro). Using this assay, we interrogated ~37,000 small molecules, including those in drug repurposing libraries as well as chemically diverse and medicinal chemistry-friendly compounds. Hits were selected for follow-up validation against full-length nsP2 and an additional peptide. FRET-based 1,536-well assays for papain, hepatitis C virus NS3-4A, and human furin proteases were implemented to characterize compound selectivity. […] Novel compounds were identified to be potential nsP2 inhibitors and molecular docking analyses were performed to explain the binding mode of selected hits. In vitro antiviral activity was evaluated for a subset of compounds using a high-throughput CHIKV infection assay. To our knowledge, the pipeline presented here is unprecedented for CHIKV antiviral discovery research.
PROTOCOL TABLE (as described by Inglese J, Shamu CE and Guy RK. 2007)
SEQUENCE No. (e.g., 1, 2, 3, etc.); […] (e.g., Cells, Incubation, Reagent, etc.); VALUE; DESCRIPTION.
1a; Reagent; 3 uL; Papain in assay buffer.
1b; Reagent; 3uL; Assay buffer
2; Compound; 17 nL; Echo 655 acoustic dispenser (Beckman Coulter).
3; Incubation; 15 min; room temperature in the dark.
4: Reagent; 1 uL; Z-FR-AMC in assay buffer.
5; Incubation; 15 sec, 271g; centrifugation.
6; Detection; Fluorescence; time 0, Viewlux microplate reader (PerkinElmer) 355 nm excitation, 460 nm emission
7; Incubation; 10 min; room temperature
8; Detection; Fluorescence; time 10; ViewLux microplate reader (PerkinElmer), 355 nm excitation, 460 nm emission.
NOTES (numbers refer to sequence numbers above).
1a. Medium-binding black solid-bottom Greiner plates (cat. 789176-F). Dispense 3 uL of 1.33X papain in assay buffer (100 mM sodium acetate, pH 5.5, 5 mM dl-cysteine, 0.01% Tween-20 v/v) to columns 1, 2, 5-48 via Wako/Kalypsys dispenser. Papain (cat. P4762, Sigma) was dispensed to produce 5 nM final concentration. Enzyme solution kept on ice during experiment. Prepare papain as 50% glycerol (v/v) at final concentration of 10 mg/mL (427 uM, 100 U/mL). Sources: microplates (Greiner 789176-F), papain (Sigma P4762), sodium acetate (Bioworld 40120009-2), cysteine (Sigma 861677), Tween-20 (Sigma P1379), water (GIBCO 10977-015; Gibco).
1b. Dispense 3 uL of assay buffer (100 mM sodium acetate, pH 5.5, 5 mM dl-cysteine, 0.01% Tween-20 v/v) to columns 3 and 4 via Wako/Kalypsys dispenser. Assay buffer solution kept on ice during experiment.
2. Compound addition by single pin transfer (17 nL) using Wako pintool. Compound solutions in source plate: 169 nM to 10 mM DMSO stock solutions. Final concentrations: 0.664 nM to 39.2 uM, respectively. Final DMSO concentration: 0.5% (v/v).
3. RT incubation. Kalypsys lids used as microplate coverings. Protected from light.
4. […]
In the case of `CCOc1ccc(NC(=O)c2c(NC(=O)Cc3ccccc3)sc3c2CCCCC3)cc1`, the “activity change, negative = inhibition” value is reported as -3.23% (inactive).
For `Cn1nnnc1Sc1ncnc2n[nH]c(-c3cccc(S(C)(=O)=O)c3)c12`, the “activity change, negative = inhibition” value was -21.7% [at 500 µM] (inactive).
For `Cc1c(S(=O)(=O)O)oc2c1C(=O)C(=O)c1c-2ccc2c1CCCC2(C)C`, the Potency was 18.3 µM (active).
For `O=C(O)c1cccc(-n2[nH]c(-c3ccccc3)cc2=O)c1`, the “activity change, negative = inhibition” value was -4.53% (inactive).
`Oc1ccc(OC2CCCCO2)cc1` (stereo unspecified) was tested, and the “activity change, negative = inhibition” value was -2.72% (inactive).
With `C[C@@H]1O[C@@H](O[C@@H]2[C@@H](O)[C@H](OCCc3ccc(O)c(O)c3)O[C@H](CO[C@@H]3O[C@H](CO)[C@@H](O)[C@H](O)[C@H]3O)[C@H]2OC(=O)/C=C/c2ccc(O)c(O)c2)[C@H](O)[C@H](O)[C@H]1O` the “activity change, negative = inhibition” value was -16% (inactive).
In the case of `CCOc1ccc(NC(=O)c2c(NC(=O)Cc3ccccc3)sc3c2CCC(C)C3)cc1` (stereo unspecified), the “activity change, negative = inhibition” value is reported as -1.65% (inactive).
For `CC(=O)N[C@@H](C(=O)O[C@H]1CCC(C)(C)[C@@H]2CCC3=C(COC3=O)[C@@]12C)C(C)C`, the “activity change, negative = inhibition” value was -9% [at 33.5 µM] (inactive).
With `CO[C@]1(NC(=O)CSC(F)F)C(=O)N2C(C(=O)O)=C(CSc3nnnn3CCO)CO[C@H]21` the Potency was 6.51 µM (active).
In the case of `CCOc1ccc(N(Cc2ccccc2)C(=O)c2nc(S(C)(=O)=O)ncc2Cl)cc1`, the “activity change, negative = inhibition” value is reported as -4.78% (inactive).
In the case of `C[C@@H]1C[C@@H](O)[C@@]23CO[C@]2(CO)C[C@@H](O)CC3[C@@]12CC(c1ccoc1)OC2=O` (stereo partly specified), the “activity change, negative = inhibition” value is reported as -1.13% [at 33.5 µM] (inactive).
For `C[C@@H]1[C@H](O)[C@@H]2OC(=O)C3=C2[C@H](CCC3)[C@@]12C[C@@H](c1ccoc1)OC2=O`, the “activity change, negative = inhibition” value was -2.31% [at 33.5 µM] (inactive).
With `CCc1ccccc1NC(=O)c1cnn(-c2ccc(F)cc2)c1C1CCNCC1` the “activity change, negative = inhibition” value was -3.43% (inactive).
In the case of `CCC(C)C(=O)OC1C(C)C2(O)C(C=C(CO)CC3(O)C(=O)C(C)=CC32)C2C(C)(C)C12OC(=O)C(C)C` (stereo unspecified), the “activity change, negative = inhibition” value is reported as -20.1% [at 17.2 µM] (inactive).
In the case of `COC([CH2][Hg])CNC(=O)c1ccccc1OCC(=O)O` (stereo unspecified), the “activity change, negative = inhibition” value is reported as -5.61% (inactive).
For `Cc1ccc(N[S+](=O)([O-])c2cc3c(cc2N[C@@H](C)CO)NC(=O)CC3)cc1N[C@@H](C)CO`, the “activity change, negative = inhibition” value was 82.5% (inactive).
